Screens: PubChem BioAssay, National Center for Advancing Translational Sciences (NCATS)
SNCA expr inhib – reduces expression of the alpha-synuclein gene; Potency, µM (doses to about 57.2 µM), for the others: top-dose activity change, negative = inhibition, usual class: inhibitors; HEK-293 SNCA-luciferase knock-in, luminescence, 24 h; 0.17% of 140,000 active;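 further: potency means the concentration at half of the fitted maximal effect; plate controls were DMSO cells for no effect and cell-free wells for full effect; nearly all actives have a fitted effect of over 45% in size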
IP6K1 inh – blocks human inositol hexakisphosphate kinase 1. Q92551. IP6K1 kinase, ADP-Glo luminescence, 2 h; stronger effect = lower value. activity change, % (series mostly up to about 58 µM). 0.81% of 140,000 active; in the data active means activity change below about -25%
Target sequence (Q92551 whole entry, looked up): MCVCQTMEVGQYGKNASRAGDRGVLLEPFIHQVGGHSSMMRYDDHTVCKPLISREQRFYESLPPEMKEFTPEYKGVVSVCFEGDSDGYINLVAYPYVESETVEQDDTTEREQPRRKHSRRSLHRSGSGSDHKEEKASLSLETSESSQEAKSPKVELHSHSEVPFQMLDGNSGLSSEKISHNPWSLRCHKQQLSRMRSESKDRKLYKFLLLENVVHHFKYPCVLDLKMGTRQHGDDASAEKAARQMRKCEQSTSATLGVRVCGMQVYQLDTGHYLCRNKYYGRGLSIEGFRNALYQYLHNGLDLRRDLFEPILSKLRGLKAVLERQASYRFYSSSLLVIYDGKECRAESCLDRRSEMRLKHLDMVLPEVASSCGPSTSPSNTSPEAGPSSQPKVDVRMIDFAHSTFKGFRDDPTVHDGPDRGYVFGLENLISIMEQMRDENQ
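ADP-Glo luminescence measures ADP made by human IP6K1 during a 2 h RT reaction with ATP/IP6 (mix at 1.3 mM/130 uM); top library doses 57.5 and 19.1 uM final.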
GPT2 inh – blocks human glutamate pyruvate transaminase 2; Q8TD30; Recombinant GPT2, coupled pyruvate oxidase/HRP Amplex Red fluorescence; Potency, µM (highest dose often 57.7 µM), inactives show at the top dose activity change, negative = inhibition, actives largely listed as inhibitors; 0.25% of 100,000 active; further: potency means the concentration at half of the fitted maximal effect; nearly all actives have a fitted effect of over 60% in size
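GPT2 10ng/uL, a-KG 250uM, L-Ala 2mM, HEPES pH7.5 + 0.0001% Tween; 30 min RT. Then Amplex mix (PO/HRP/ThPP), 30 min RT dark, fluorescence. AOA 50uM used as positive control.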
SNCA viab count – cell viability loss counter-screen | Potency, µM (top dose mostly 57.1 µM), without a hit: at the top dose activity change, negative = cytotoxicity, hits mostly cytotoxic | HEK-293-SNCA-luc viability, GF-AFC fluorescence, 24 h | 0.12% of 150,000 active | AID 1671193;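 further: potency means the concentration at half of the fitted maximal effect; 0% = DMSO-treated cells and -100% = medium-only wells without cells; nearly all actives have a fitted effect of over 30% in size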
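Cytotoxicity counterscreen: after 24 h compound treatment of genome-edited SNCA-luciferase HEK-293 cells, live-cell protease substrate GF-AFC read by fluorescence after 30 min; activity scaled between DMSO (0%) and medium-only (-100%), curves Hill-fitted.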
IP6K1 inh cnf – human IP6K1 inhibition, confirmatory | 13% of 1,200 active | shares compounds with IP6K1 inh | recombinant IP6K1 kinase, ADP-Glo luminescence, 2 h | Potency, µM (top dose mostly 49 µM), for the others: at the highest dose activity change, negative = inhibition, hits mostly inhibitors; further: potency means the concentration at half of the fitted maximal effect; nearly all actives have a fitted effect of over 65% in size
* hit, by the source's call; i = inactive; u = inconclusive; x = no result given; [ ] = remark or other dose. An excerpt weighted towards active compounds, which were near 1.1% of everything screened. Unless noted, the call rests on the fitted dose curve; in most records, active means well fitted curve in the direction sought with a large enough effect; inconclusive means small, poorly fitted or top-dose-only effect, or another doubt; inactive means no such curve, though single readings can be large; an effect the other way counts as inactive or inconclusive. Unless noted, on the % scale 0 is the no-effect control and ±100 the full control effect.

SMILES | SNCA expr inhib | IP6K1 inh | GPT2 inh | SNCA viab count | IP6K1 inh cnf
N#CC1CCN(C(=O)CNC(=O)c2ccc(-c3cnc4ccccc4c3)cc2)CC1 | -17.4% | -3.7 | -18.4% | -18.4% | x
CN1C[C@@H](NC(=O)Nc2ccccc2)C[C@H]1c1nc(-c2ccccc2)no1 | 48.9%[87.6 µM] | -25.3* | i | 1.5%[87.6 µM] | u
Cc1nc2cc(-c3cccc(F)c3)nn2c(C)c1CCC(=O)NC1CCCCC1 | u | 19.7 | x | 7.1% | x
CN(c1ccccc1)c1cc(=O)c2ccnc(-c3cncnc3)c2o1 | -27.8%[87.6 µM] | -26.2* | u | 8.9%[87.6 µM] | 8.0%
COc1ccc(N2CCN(S(=O)(=O)c3ccc(-c4cnc(C5CC5)o4)cc3)CC2)cc1 | -9.7% | -41.3* | x | -7.5% | -6.5%
COc1ccccc1-c1ccc(CN2CCCCC2C(=O)NCc2cccc(C(F)(F)F)c2)cc1 (stereo unspecified) | x | 18.1 | x | x | x
COc1cc(C2CC(=O)Oc3c2c(=O)[nH]c2ccccc32)cc(OC)c1OC (stereo unspecified) | 17.1% | -13.9 | x | 5.2% | x
Cc1ccc(-c2csc(=Nc3ccccc3)n2Cc2ccc3c(c2)OCO3)cc1C | 99.3% | -15.9 | x | -10.7% | x
Cn1c(=O)n(C)c2cc(N3CCOCC3)c(NS(=O)(=O)c3ccc(Cl)cc3)cc21 | 54.2% | -12.7 | x | 2.8% | x
O=S(=O)(c1cccc(Cl)c1)n1c(/C=C/c2ccccc2Cl)nc2ccccc21 | u | -39.1* | x | -22.9% | u
COC(=O)c1c(SCC(=O)Nc2ccccc2C(F)(F)F)[nH]c2ccc(Cl)cc2c1=O | -3.6% | -0.5 | x | 9.9% | x
COC(=O)CC1Oc2ccc(Cl)cc2-n2cc(-c3ccccc3)nc21 (stereo unspecified) | 0.7% | 25.5 | x | 4.4% | x
CN(Cc1nc(-c2ccncc2)no1)C1CCC2(CCNCC2)CC1 | -16.9% | -41.4* | u | 1.7% | 1.5%
COc1ccc(-c2c(C(=O)NCc3ccccn3)nc3sccn23)cc1 | -4.2% | -30.2* | 1.9% | -5.8% | 0.8%
O=C(NCc1ccco1)c1cc(-c2ccccc2F)cc2c1OCCN2Cc1cccnc1 | -1.9% | -29.9* | 1.5% | u | u
CC#C[C@@H](CC(=O)O)c1ccc(OCc2cccc(-c3ccc(C(F)(F)F)cc3)c2)cc1 | x | -28.3* | u | -11.2% | u
Cc1ccccc1C(=O)n1nc(-c2cccnc2)nc1NCc1ccccc1 | -3.0% | 20.2 | x | 0.5% | x
CCC(=O)N1CCc2c(sc3ncnc(Nc4ccccc4)c23)C1 | 3.9% | -9.8 | i | -7.1% | x
COc1ccccc1-c1cccc(C(=O)N2CCN(C(=O)c3ccccc3C)CC2)c1 | -9.4% | 1.1 | 1.8% | -25.2%[12.5 µM] | x
CC12C(=O)OC(=O)C1(C)C1CCC2O1 (stereo unspecified) | 3.55µM* | x | i | u | x
O=C1CC(c2ccc(F)cc2)c2c(c3ccccc3[nH]c2=O)O1 (stereo unspecified) | -29.2% | -27.9* | x | 5.1% | 12.7%
CCOC(=O)c1ccc(NC(=O)CSc2nnc(-c3ccncc3)n2-c2ccccc2)cc1 | 28.1% | -26.6* | x | 0.2% | 21.4%
COCCN1CCC2(CCC1=O)CCN(C(=O)Nc1cc(C)ccc1OC)CC2 | 0.6% | 22.7 | -1.7% | -1.3% | x
COc1cccc(-c2ncc3c(n2)OCCN(c2ccccc2)C3=O)c1 | u | -26.6* | -9.7%[88.5 µM] | -7.5%[87.6 µM] | u
O=C(Nc1ccc(Cl)cc1)N1CCCC(C(=O)N2CCC(N3Cc4cccn4C3=O)CC2)C1 (stereo unspecified) | 24.0% | -3.8 | i | 0.4% | x
SMILES | SNCA expr inhib | IP6K1 inh | GPT2 inh | SNCA viab count | IP6K1 inh cnf
COCCCNC(=O)C1CCN(c2nccc(Nc3ccccc3F)n2)CC1 | 27.4% | 15.3 | 1.9% | -2.4%[12.5 µM] | x
COc1cc(NC(=O)CSc2nccn2C)cc(OC)c1OC | -7.6% | -4.3 | x | -10.5% | x
COCCN1Cc2[nH]nc(-c3cccc(NC(C)=O)c3)c2CC1=O | 39.1%[87.6 µM] | 27.2 | -5.0%[88.5 µM] | -1.4%[87.6 µM] | x
Cc1noc(C2CC3(CCN(C(=O)CC(C)C)CC3)CN2C)n1 (stereo unspecified) | -14.8% | 8.8 | i | 4.6% | x
c1cc(NCCc2c[nH]c3ccccc23)cc(Nc2ccncc2)c1 | x | -33.8* | u | u | -4.7%
CC(C)(C)OC(=O)N1CCC(c2c(C(=O)NCCc3ccccc3)cnn2-c2ccc(F)cc2)CC1 | u | -25.9* | x | -15.7% | 20.2%
COc1cccc(N2CCN(S(=O)(=O)c3ccc(-c4cnc(C5CC5)o4)cc3)CC2)c1 | 25.4% | -34.7* | x | 1.6% | u
O=C(Nc1cccc(Cl)c1)C1CCCN(Cc2cccc(-c3cccs3)c2)C1 (stereo unspecified) | x | 19.0 | x | x | x
O=C(O)c1ccc(Nc2ncc3c(n2)-c2ccc(Cl)cc2C(c2c(F)cccc2F)=NC3)cc1 | 119.1% | -48.9* | -15.9% | -15.0% | 10.3µM*
COC(=O)c1c(SCC(=O)Nc2cc(C)cc(C)c2)[nH]c2ccccc2c1=O | -20.5% | -46.6* | x | -11.0% | u
Oc1ccc(/C=C/c2cc(O)cc(O)c2)cc1 | u | -59.8* | i | -12.4% | 9.2µM*
COc1ccc(-c2c(-c3cc(C(=O)O)ccn3)ncn2C)cc1 | x | -34.7* | -25.9% | -20.3% | u
COc1cccc2c1C(=O)c1c(O)c3c(c(O)c1C2=O)C[C@@](O)(C(=O)CO)C[C@@H]3O[C@H]1C[C@H](N)[C@H](O)[C@H](C)O1 | -54.0%[25.6 µM] | -20.6 | i | -7.2%[23.9 µM] | x
COc1cccc(-c2ccc(C(=O)NCCNC(=O)C(C)(C)C)cc2)c1 | x | 1.4 | x | x | x
O=C(c1ccco1)N(Cc1cccnc1)c1nc2ccc(F)cc2s1 | 86.3% | -27.2* | x | -3.0% | -16.6%
Cc1ccc(C(=O)Nc2ccc3oc(-c4cccnc4)nc3c2)c(Cl)c1 | 19.7% | -29.8* | x | -0.9% | u
COCCCNC(=O)c1ccc2nnc(-c3ccc(OC(F)(F)F)cc3)n2c1 | 76.7% | 17.7 | -23.8% | 5.8% | x
CC(C)CC(=O)NC1CCN(c2cn[nH]c(=O)c2)CC1 | 29.8% | -0.8 | -11.3% | u | x
Cc1ccc(NC(=O)c2cc(-c3ccc[nH]3)n[nH]2)cc1 | 42.6% | 3.5 | i | 7.7% | -19.7%
CN1CCN(c2cc(=O)c3ccnc(N4CCOCC4)c3o2)CC1 | 10.5%[87.6 µM] | -16.4 | 1.6%[88.5 µM] | 4.7%[87.6 µM] | x
COCC(=O)NC1CCN(c2nccc(Nc3ccccc3Cl)n2)CC1 | u | -8.0 | 1.2% | 10.8% | x
